# Assay results published in the supplement of paper PMC11732987, “Enantioselective OTUD7B fragment discovery through chemoproteomics screening and high-throughput optimisation” (Communications Chemistry, 2025).
# Values without a mark were called inactive.
# What was measured:
# Test in all cases: log2 ratio of Biotin-Ahx-Ub-VS probe labelling (fragment/DMSO); higher = less target engagement (more negative = stronger competition), active = hit call of the paper (q ≤ 0.05, log2 ratio ≤ -1)
# Settings in all cases: compound concentration: 200 uM; treatment time: 3 h
# OTUD6B = target: T1, OTUD6B (UniProt Q8N6M0)
# T1 sequence (whole entry): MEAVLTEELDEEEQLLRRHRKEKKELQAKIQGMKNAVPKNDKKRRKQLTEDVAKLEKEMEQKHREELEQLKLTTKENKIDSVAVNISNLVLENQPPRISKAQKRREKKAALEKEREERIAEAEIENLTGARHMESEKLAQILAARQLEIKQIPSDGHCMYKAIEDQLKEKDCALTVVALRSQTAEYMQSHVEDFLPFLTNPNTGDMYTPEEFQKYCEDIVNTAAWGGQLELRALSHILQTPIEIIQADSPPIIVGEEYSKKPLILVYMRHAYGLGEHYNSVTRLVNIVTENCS
# Method in brief: (§1)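 Fragment (200 µM) or vehicle was incubated for 3 h with triplicate HEK293T lysate samples of 495 µg, which were then treated with Biotin-Ahx-Ub-VS at 0.5 µM final for 1 h. Labelled DUBs were enriched on NeutrAvidin, digested with LysC and trypsin, and analysed by diaPASEF LC-MS/MS. Values are average log2 fragment/vehicle ratios from an unpaired t-test on global-median-normalised Spectronaut label-free quantities, using proteins with ≥2 unique peptides.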
# OTUD7B = target: T2, OTUD7B (UniProt Q6GQQ9)
# T2 sequence (whole entry): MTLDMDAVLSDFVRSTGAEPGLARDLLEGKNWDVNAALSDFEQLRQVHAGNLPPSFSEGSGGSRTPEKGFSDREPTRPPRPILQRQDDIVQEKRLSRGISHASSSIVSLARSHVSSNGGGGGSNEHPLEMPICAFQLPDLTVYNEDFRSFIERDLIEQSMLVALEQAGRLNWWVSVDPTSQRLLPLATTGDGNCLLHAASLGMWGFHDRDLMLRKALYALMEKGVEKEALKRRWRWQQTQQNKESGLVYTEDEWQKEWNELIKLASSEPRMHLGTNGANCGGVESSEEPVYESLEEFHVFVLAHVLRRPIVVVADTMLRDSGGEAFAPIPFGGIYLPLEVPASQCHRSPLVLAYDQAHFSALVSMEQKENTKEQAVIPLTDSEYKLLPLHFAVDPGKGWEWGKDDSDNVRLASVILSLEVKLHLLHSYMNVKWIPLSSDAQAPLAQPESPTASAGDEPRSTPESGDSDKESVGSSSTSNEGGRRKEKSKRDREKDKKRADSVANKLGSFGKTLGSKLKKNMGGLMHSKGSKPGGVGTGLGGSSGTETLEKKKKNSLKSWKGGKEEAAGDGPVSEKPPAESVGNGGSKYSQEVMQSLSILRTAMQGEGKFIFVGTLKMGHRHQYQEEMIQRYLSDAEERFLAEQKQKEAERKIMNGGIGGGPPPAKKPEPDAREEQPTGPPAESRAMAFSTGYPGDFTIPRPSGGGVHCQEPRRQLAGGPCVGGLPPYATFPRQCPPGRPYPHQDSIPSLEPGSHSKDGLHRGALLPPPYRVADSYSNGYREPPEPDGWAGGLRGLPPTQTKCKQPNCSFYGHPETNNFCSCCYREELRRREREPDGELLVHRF
# Method in brief: as §1
# PRPF8 = PRPF8 (UniProt Q6P2Q9)
# Method in brief: as §1
# PSMD7 = target: T3, PSMD7 (UniProt P51665)
# T3 sequence (whole entry): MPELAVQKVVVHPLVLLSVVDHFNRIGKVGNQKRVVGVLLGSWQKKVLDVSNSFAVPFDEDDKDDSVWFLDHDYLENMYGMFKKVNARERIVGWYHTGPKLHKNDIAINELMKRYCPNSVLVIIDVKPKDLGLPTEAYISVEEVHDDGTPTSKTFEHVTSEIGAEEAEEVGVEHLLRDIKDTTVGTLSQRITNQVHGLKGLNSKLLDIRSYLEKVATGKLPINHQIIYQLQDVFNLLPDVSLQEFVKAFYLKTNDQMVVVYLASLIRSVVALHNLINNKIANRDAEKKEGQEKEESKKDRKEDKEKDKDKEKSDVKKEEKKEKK
# Method in brief: as §1
# UCHL1 = UCHL1 (UniProt P09936)
# Chain of UCHL1 (P09936 whole entry, looked up): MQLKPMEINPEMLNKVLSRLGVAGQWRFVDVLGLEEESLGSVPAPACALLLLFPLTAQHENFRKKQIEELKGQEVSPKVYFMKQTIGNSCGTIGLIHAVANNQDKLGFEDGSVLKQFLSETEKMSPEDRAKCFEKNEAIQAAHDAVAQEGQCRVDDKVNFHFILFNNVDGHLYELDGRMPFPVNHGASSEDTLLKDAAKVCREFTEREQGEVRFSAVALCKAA
# Method in brief: as §1
# UCHL3 = target: T4, UCHL3 (UniProt P15374)
# T4 sequence (whole entry): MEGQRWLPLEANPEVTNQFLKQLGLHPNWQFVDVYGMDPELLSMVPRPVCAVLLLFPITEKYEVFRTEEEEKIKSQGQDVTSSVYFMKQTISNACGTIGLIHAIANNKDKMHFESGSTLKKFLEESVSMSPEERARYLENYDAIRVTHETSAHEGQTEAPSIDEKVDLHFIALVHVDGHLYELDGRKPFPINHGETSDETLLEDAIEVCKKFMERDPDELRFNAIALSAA
# Method in brief: as §1
# UCHL5 = target: T5, UCHL5 (UniProt Q9Y5K5)
# T5 sequence (whole entry): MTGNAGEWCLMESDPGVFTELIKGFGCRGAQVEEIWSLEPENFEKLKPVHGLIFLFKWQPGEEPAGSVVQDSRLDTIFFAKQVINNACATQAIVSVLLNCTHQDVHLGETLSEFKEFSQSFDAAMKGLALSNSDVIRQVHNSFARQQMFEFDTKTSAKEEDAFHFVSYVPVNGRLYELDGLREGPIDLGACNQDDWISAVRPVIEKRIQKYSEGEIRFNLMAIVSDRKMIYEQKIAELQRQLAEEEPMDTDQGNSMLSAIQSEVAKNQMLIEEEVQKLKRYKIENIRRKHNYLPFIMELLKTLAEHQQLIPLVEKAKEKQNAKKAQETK
# Method in brief: as §1
# USP10 = USP10 (UniProt Q14694)
# Chain of USP10 (Q14694 whole entry): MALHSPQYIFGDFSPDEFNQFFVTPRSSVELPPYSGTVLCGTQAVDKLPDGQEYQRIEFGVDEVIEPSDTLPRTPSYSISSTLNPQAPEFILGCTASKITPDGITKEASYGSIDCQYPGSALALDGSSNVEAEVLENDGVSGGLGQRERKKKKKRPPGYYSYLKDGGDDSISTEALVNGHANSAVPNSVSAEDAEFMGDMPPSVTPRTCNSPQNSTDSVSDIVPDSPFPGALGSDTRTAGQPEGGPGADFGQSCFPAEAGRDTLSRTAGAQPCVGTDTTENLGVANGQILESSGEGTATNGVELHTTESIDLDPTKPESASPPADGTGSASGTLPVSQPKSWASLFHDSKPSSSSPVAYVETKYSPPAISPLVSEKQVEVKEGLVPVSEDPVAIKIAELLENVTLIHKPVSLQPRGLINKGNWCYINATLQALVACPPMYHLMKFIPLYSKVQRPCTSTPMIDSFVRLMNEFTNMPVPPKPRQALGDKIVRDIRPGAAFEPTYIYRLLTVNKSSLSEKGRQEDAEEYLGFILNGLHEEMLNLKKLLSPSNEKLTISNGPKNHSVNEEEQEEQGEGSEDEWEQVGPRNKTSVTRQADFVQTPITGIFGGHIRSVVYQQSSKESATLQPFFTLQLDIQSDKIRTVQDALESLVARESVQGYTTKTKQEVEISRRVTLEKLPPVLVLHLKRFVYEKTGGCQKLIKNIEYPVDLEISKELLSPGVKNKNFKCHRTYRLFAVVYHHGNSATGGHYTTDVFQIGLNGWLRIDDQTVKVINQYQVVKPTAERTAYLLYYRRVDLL
# Method in brief: as §1
# USP15 = target: T6, USP15 (UniProt Q9Y4E8)
# T6 sequence (whole entry): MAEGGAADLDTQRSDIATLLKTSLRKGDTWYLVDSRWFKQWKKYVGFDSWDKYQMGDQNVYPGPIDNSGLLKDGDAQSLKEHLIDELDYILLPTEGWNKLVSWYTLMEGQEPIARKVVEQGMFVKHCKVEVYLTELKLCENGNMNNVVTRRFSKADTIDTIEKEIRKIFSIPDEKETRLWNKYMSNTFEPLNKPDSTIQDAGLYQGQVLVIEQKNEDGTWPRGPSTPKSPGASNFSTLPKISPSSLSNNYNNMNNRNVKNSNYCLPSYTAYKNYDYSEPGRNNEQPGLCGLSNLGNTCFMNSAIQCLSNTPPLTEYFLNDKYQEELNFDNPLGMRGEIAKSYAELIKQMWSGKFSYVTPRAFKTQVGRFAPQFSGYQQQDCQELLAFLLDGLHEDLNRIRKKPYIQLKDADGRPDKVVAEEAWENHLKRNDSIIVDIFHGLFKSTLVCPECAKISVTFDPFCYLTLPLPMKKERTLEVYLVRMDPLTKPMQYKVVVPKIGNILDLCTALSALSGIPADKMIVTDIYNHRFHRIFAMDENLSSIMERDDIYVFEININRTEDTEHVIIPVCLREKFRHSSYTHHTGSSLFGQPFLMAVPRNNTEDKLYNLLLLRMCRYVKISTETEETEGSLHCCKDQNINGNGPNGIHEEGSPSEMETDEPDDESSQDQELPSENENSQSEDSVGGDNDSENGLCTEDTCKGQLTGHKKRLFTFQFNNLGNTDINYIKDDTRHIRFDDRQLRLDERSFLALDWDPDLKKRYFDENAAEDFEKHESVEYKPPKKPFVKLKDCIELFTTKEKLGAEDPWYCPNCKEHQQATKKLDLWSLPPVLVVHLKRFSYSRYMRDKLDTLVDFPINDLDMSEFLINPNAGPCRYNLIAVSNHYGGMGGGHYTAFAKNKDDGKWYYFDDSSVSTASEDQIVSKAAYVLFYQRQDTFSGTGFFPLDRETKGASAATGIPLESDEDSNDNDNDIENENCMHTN
# Method in brief: as §1
# USP16 = USP16 (UniProt Q9Y5T5)
# Chain of USP16 (Q9Y5T5 whole entry, looked up): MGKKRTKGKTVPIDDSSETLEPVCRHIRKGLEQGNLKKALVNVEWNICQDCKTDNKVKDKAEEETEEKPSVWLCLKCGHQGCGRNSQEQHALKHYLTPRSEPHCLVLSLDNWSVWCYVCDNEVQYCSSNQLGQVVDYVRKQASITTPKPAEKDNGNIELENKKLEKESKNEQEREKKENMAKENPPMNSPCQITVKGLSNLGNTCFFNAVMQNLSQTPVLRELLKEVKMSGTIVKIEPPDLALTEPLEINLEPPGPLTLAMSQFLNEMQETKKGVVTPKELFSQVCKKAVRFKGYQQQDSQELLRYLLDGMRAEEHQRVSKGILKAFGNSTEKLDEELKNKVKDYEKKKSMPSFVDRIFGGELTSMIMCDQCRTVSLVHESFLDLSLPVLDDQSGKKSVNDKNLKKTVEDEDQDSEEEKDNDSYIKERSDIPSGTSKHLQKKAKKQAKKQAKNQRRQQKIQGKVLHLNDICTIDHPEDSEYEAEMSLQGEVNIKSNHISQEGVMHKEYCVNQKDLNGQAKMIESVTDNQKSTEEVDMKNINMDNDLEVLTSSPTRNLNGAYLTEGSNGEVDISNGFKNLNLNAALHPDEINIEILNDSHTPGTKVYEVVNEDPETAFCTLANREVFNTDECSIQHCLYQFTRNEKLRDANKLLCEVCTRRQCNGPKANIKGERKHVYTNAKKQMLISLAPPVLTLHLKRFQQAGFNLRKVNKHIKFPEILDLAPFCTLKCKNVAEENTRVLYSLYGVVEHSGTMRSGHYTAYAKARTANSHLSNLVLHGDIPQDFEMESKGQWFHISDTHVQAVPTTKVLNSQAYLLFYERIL
# Method in brief: as §1
smiles,measurement,setting,value
N#Cc1cnn(-c2ccccc2)c1NC(=O)CCl,log2 ratio of Biotin-Ahx-Ub-VS probe labelling,OTUD6B,-0.394
same,log2 ratio of Biotin-Ahx-Ub-VS probe labelling,OTUD7B,-1.83 (active)
same,log2 ratio of Biotin-Ahx-Ub-VS probe labelling,PRPF8,-0.0739
same,log2 ratio of Biotin-Ahx-Ub-VS probe labelling,PSMD7,-0.397
same,log2 ratio of Biotin-Ahx-Ub-VS probe labelling,UCHL1,-1.35 (active)
same,log2 ratio of Biotin-Ahx-Ub-VS probe labelling,UCHL3,0.168
same,log2 ratio of Biotin-Ahx-Ub-VS probe labelling,UCHL5,-0.235
same,log2 ratio of Biotin-Ahx-Ub-VS probe labelling,USP10,-0.0214
same,log2 ratio of Biotin-Ahx-Ub-VS probe labelling,USP15,-0.516
same,log2 ratio of Biotin-Ahx-Ub-VS probe labelling,USP16,-0.0136
